Data reported in PubChem BioAssay AID602476 (National Center for Advancing Translational Sciences (NCATS), 2012).
Records with an inconclusive call do not appear. Where a call stands in place of a potency, no number is given. Active and inactive are the calls of the source. Calls come from the whole dose curve; as a rule, active = well fitted activation curve with a large enough effect; inconclusive = small, poorly fitted or top-dose-only effect; inactive = flat fitted curve, though single readings scatter.

Experiment: FLuc inhibitory activity for the follow-up compounds in a cell-based translational read-through assay
Settings: GripTite 293 FLucUGA read-through, luminescence, 48 h; series mostly up to 38.3 µM
Description: NCGC Assay Overview: Firefly (Photinus pyralis) luciferase is one of the most commonly used transcriptional reporters. It is considered one of the more dynamically responsive reporters - that is, responsive to changes in reporter transcription - as it requires no post-translational modifications and is enzymatically active directly after protein synthesis (Wood, 1998). With no endogenous expression in mammalian cells and without the requirement of external excitation, it offers very little background signal, thus generally providing excellent signal to background for most assays. Previous profiling work to determine the prevalence of compounds that affect FLuc enzymatic activity (PubChem AID 411) identified that ~3% of the MLSMR library (then at ~72K) inhibited FLuc (Auld et al., 2008). […] Of the compounds identified in this profile that inhibited FLuc, 151 compounds were selected for further analysis, in an effort to better understand their mode of inhibiting FLuc. The assay described here was to determine the activity of the compounds in a cell-based firefly luciferase reporter gene assay originally designed to identify compounds that enchanced translational read-through of a FLuc cDNA that contained a premature stop codon (Auld et al., 2009; Auld et al., 2010). Compounds that enhance translational read-through or compounds that stabilize FLuc intracellularly are identified as active compounds in the assay.
NCGC Assay Protocol Summary: Reagents: Transient transfection of FlucUGA construct: TransFast Transfection Reagent (Promega #E2431); FLucUGA construct (refer to Auld et al., 2009) #GripTite 293 MSR Cell Line (Invitrogen #R795-07) #Complete growth media: DMEM (Invitrogen #11965), 10% HIFBS, 0.1mM MEM NEAA, 5mL/L pen-strep (of 5000U/mL stock), 600ug/mL Geneticin #Assay media: DMEM without phenol red (Invitrogen #21063), 5% charcoal-stripped HIFBS (Hyclone #SH30071.03), 0.1mM MEM NEAA In-house detection reagent: 300mM Tris-HCl, 300mM Trizma base, 300mM MgCl, 1% Triton-X100, 5mM DTT, 500uM Coenzyme A trilithium salt (Sigma #C3019),450uM ATP (Sigma #A7699), 1mM D-luciferin sodium salt monohydrate (Biosynth #L8240) Control compounds used were two known firefly luciferase inhibitors (3-(5-(3-chlorophenyl)-1,2,4-oxadiazol-3-yl)benzoic acid and 5-(2-fluorophenyl)-3-phenyl-1,2,4-oxadiazole), and DMSO. Assay Summary: Transient transfection of FlucUGA construct: Day 1: GripTite cells were plated in T175 flasks at a density of 1.75 x 10^7 cells/T175 flask in complete growth media without Geneticin and allowed to grow ON in a 37 degrees Celsius incubator. Day 2: Cells in T175 flask were transfected - with 10ug of DNA and 30uL Transfast in 12mL complete growth media without serum and without Geneticin for 4 hours at 37 degrees Celsius. After incubation, cells were trypsinized, spun down, and resuspended to a concentration of 3.3 x 10^5 cells/mL in assay media. 6uL of cells in assay buffer were dispensed at 2000cells/well (3.3 x 10^5 cells/mL) into Greiner solid-white TC-treated 1536-well plates using a Multidrop Combi (Thermo Fisher Scientific). Plates were incubated for one hour at 37 degree Celsius, 95% humidity, 5% CO2. These assay plates were then treated with 23nL of compound or DMSO using a Kalypsys pin tool, which allows for delivery of a 12-point titration of each compound to the assay plate, with a final compound concentration ranging from approximately ~38uM to 0.2nM. Assay plates were then incubated for 48 hours. After incubation, plates were washed three times with DPBS (7uL/well). After the third wash, 6uL of DPBS was added to each well. 3uL of 3X luciferase detection reagent was then added to each well using a flying reagent dispenser (FRD). After a 15 minute incubation to allow for cell lysis, luciferase activity was measured using a ViewLux CCD imager (PerkinElmer), with an average exposure time of 2-12 seconds.

Structure (SMILES) | Potency
O=C(O)c1ccc(NC(=O)c2cccc(C(=O)Nc3ccc(C(=O)O)cc3)c2)cc1 | inactive
O=C(Nc1ccccc1C(=O)O)c1cccc(NC(=O)c2ccccc2Cl)c1 | inactive
CCOc1ccc2nc(NC(=O)c3ccoc3C)sc2c1 | 1.79 µM (active)
Oc1ccc(-c2nc3ccccc3s2)c(O)c1 | 10 µM (active)
O=C(Nc1ccccc1C(=O)O)c1cc(S(=O)(=O)NCc2ccccc2)ccc1Cl | inactive
CC(C)Oc1ccc(C(=O)Nc2ccc(-c3nc4ccccc4s3)cc2)cc1 | inactive
O=C(Nc1ccccc1C(=O)O)c1ccc(NC(=O)C2CCCO2)cc1 (stereo not given) | inactive
O=C(Cc1ccccc1)Nc1ccccc1C(=O)Nc1ccc(C(=O)O)cc1 | inactive
O=C(O)c1cccc(NC(=O)c2cccc(S(=O)(=O)N3CCc4ccccc43)c2)c1 | inactive
Cc1ccc2sc(-c3ccc(N)cc3)nc2c1 | 1.59 µM (active)
O=C(Nc1ccccc1C(=O)O)c1ccccc1 | inactive
CC(C)(C)NC(=O)c1ccccc1-c1nc2ccccc2s1 | inactive
COc1cccc(-c2nc3ccccc3s2)c1 | 1.26 µM (active)
COc1ccc2nc(NC(=O)c3ccc(S(=O)(=O)N4CCCC(C)C4)cc3)sc2c1 (stereo not given) | inactive
O=C(Nc1ccccc1C(=O)O)c1cccc(NC(=O)c2ccc(Br)o2)c1 | inactive
COc1ccccc1C(=O)Nc1ccc(C(=O)O)cc1 | inactive
Cc1c(C)c2ccc(OCC(=O)Nc3ccccn3)c(C)c2oc1=O | 5.04 µM (active)
Cc1ccc(NS(=O)(=O)c2ccc(Cl)c(C(=O)Nc3cccc(C(=O)O)c3)c2)cc1 | inactive
CC(=O)Nc1cccc(C(=O)Nc2ccccc2C(=O)O)c1 | inactive
Cc1ccc(C(=O)O/N=C(\N)c2ccccn2)cc1 | 3.56 µM (active)

Structure (SMILES) | Potency
COc1ccc2nc(NC(=O)CCc3ccc(OC)c(OC)c3)sc2c1 | inactive
O=C(O)c1cccc(NC(=O)c2cccc(S(=O)(=O)N3CCc4ccccc4C3)c2)c1 | inactive
Nc1ccc(-c2nc3cc(N)ccc3s2)cc1 | 14.2 µM (active)
CC(C)c1ccc(C(=O)Nc2ccc(-c3nc4ccccc4s3)c(Cl)c2)cc1 | inactive
Cc1ccc(C(=O)Nc2cccc(C(=O)O)c2)cc1 | 4.49 µM (active)
Nc1ccc(C(=O)Nc2ccccc2C(=O)O)cc1 | inactive
O=C(Nc1ccccc1C(=O)O)c1cccc(C(=O)Nc2ccccc2C(=O)O)c1 | inactive
O=C(O)c1cccc(NC(=O)c2ccccc2NC(=O)c2ccco2)c1 | inactive
CCOc1c(Cl)cc(C(=O)Nc2ccccc2C(=O)O)cc1Cl | inactive
Cc1ccc(C(=O)Nc2cccc(C(=O)O)c2)cc1S(=O)(=O)N1CCCCC1 | 0.895 µM (active)
Cc1ccc(C(=O)Nc2ccccc2C(=O)O)cc1S(=O)(=O)N1CCCCCC1 | 14.2 µM (active)
O=C(O)c1cccc(NC(=O)c2cccc(S(=O)(=O)Nc3cccc(F)c3)c2)c1 | inactive
CCOc1ccc2nc(NC(=O)c3cc([N+](=O)[O-])ccc3N3CCOCC3)sc2c1 | inactive
O=C(Nc1ccccc1-c1nc2ccccc2s1)c1cccnc1 | inactive
COc1ccccc1C(=O)Nc1ccc(C(=O)Nc2ccccc2C(=O)O)cc1 | inactive
COc1ccc2nc(NC(=O)c3cccc(S(=O)(=O)N4CCOCC4)c3)sc2c1 | inactive
C/C(=N\NC(=O)c1ccccc1NC(=O)c1ccc(Cl)cc1)c1ccncc1 | 0.283 µM (active)
CC(C)C(=O)Nc1cccc(C(=O)Nc2ccccc2C(=O)O)c1 | inactive
COc1ccc2nc(NC(=O)c3ccc(NS(=O)(=O)c4cccs4)cc3)sc2c1 | inactive
O=C(O)c1ccc(NC(=O)c2cccc(NC(=O)c3cccs3)c2)cc1 | inactive
